Experimental data from PubChem BioAssay (EPA / NIEHS).
Activity calls are given as the source filed them. How the source made its calls: active means hit-call score of the fitted dose curve at least 0.9, where 1 is the maximum; inactive means score below 0.9.

Each compound was assayed against Paired box protein Pax-6 (Homo sapiens) (UniProt P26367) (assay: ATG_Pax6_CIS: Attagene CIS-FACTORIAL HepG2 Assay for human Paired Box 6 (PAX6) (AID 2282956)). Settings: HepG2 CIS-FACTORIAL PAX6 reporter transcription, RNA readout; actives raise or lower the signal.
Procedure: ATG_CIS is a cell-based, multiplexed-readout assay that uses HepG2, a human liver cell line, with measurements taken at 24 hours after chemical dosing in a 24-well plate.ATG_Pax6_CIS is one of 52 assay component(s) measured or calculated from the ATG_CIS assay. It is designed to make measurements of mRNA induction, a form of inducible reporter, as detected with fluorescence intensity signals by Reverse transcription polymerase chain reaction (RT-PCR) and Capillary electrophoresis technology.Data from the assay component ATG_Pax6_CIS was analyzed into 1 assay endpoint. This assay endpoint, ATG_Pax6_CIS, was analyzed with bidirectional fitting relative to DMSO as the negative control and baseline of activity. Using a type of inducible reporter, measures of mRNA for gain or loss-of-signal activity can be used to understand the reporter gene at the transcription factor-level as they relate to the gene PAX6. Furthermore, this assay endpoint can be referred to as a primary readout, because this assay has produced multiple assay endpoints where this one serves a reporter gene function. To generalize the intended target to other relatable targets, this assay endpoint is annotated to the dna binding intended target family, where the subfamily is paired box protein.
Human liver HepG2 cells are transiently transfected with multiple reporter transcription units (MRTUs) in 6-well plates using FuGene 6 reagent (Roche; 3 ml FuGene/1 mg DNA). The MRTU constructs are regulated by a cis-regulating element (promoter). […] A major difference between the CIS and TRANS system is that in CIS activities of endogenous TFs are measured, whereas the TRANS assay evaluates changes in activities of exogenous, chimeric NR-Gal4 proteins. […] At the end of 24 hour incubation, total RNA was isolated using TriZol reagent (Invitrogen). The isolated RNA is then reverse-transcribed using oligo(dT) primer and Mo-MLV reverse transcriptase (Invitrogen) with DNAse I (Ambion) treatment for 30 min. The one-tenth of the produced cDNA was amplified by PCR using Taq DNA polymerase (Invitrogen) and two reporter sequence-specific primers. The PCR products were fluorescently labeled by primer extension with 6-arboxyfluorescein (6-FAM) 5'-labeled reporter sequence-specific primer (2 min at 95 C, 20 s at 68 C and 10 min at 72 C) and these products were digested with 5U of HpaI (New England Biolabs) for 2h at 37 C. The fragments were purified using Qiaquick PCR columns (Qiagen), analyzed on an ABI 3130xL genetic analyzer (Applied Biosystems) with peak positions identified by using a set of X-rhodamine (ROX)-labeled MapMarker1000 molecular weight standards (BioVentures). The raw capillary electrophoresis data was processed using Attagraph software (Attagene).

Chain of Paired box protein Pax-6 (Homo sapiens) (P26367 whole entry, looked up): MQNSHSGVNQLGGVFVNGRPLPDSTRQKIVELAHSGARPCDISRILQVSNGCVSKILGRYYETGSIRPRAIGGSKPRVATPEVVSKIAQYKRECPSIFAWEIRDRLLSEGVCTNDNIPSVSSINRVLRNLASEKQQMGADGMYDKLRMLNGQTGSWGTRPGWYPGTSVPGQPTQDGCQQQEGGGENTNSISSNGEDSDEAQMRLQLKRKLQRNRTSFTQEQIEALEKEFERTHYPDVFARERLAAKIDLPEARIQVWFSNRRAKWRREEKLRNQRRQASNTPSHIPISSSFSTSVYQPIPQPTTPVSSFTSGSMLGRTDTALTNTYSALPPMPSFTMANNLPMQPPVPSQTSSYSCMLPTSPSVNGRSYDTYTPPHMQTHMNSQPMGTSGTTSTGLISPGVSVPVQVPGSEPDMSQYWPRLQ

Structure (SMILES)	outcome	AC50
N#CN=C(N)N	inactive	
CCC(C)(C)c1ccc(O)c(C(C)(C)CC)c1	inactive	
CCCCOCCOC(C)=O	inactive	
Cc1ccccc1C(=O)Nc1cccc(OC(C)C)c1	inactive	
CC(C)(c1ccc(OCC2CO2)cc1)c1ccc(OCC2CO2)cc1 (stereo not given)		39.2 µM (active)
CCC[CH2][Sn]([Cl])([Cl])[Cl]	inactive	
[O-][Cl+2]([O-])O	inactive	
COc1cccc(C=O)c1	inactive	
O=Cc1cccc(Oc2ccccc2)c1	inactive	
CC(=O)C=C(C)C	inactive	
CCOP(=S)(OCC)SCSP(=S)(OCC)OCC	inactive	
CCC1(c2ccc(N)cc2)CCC(=O)NC1=O (stereo not given)	inactive	
CCc1ccccc1C	inactive	
CCCCCCCCSC(=O)Oc1cc(Cl)nnc1-c1ccccc1		146 µM (active)
CCCCCCCCc1ccc(O)cc1	inactive	
C=C(C)C#N	inactive	
BrCCBr	inactive	
CCc1ccccc1N	inactive	
c1ccc(N=NNc2ccccc2)cc1		125 µM (active)
O=[N+]([O-])c1ccc(O)c([N+](=O)[O-])c1	inactive	

Structure (SMILES)	outcome	AC50
C[C@]12CCC(=O)C[C@@H]1CC[C@@H]1[C@@H]2CC[C@]2(C)[C@@H](O)CC[C@@H]12	inactive	
CC1(C)CCC(Cc2ccc(Cl)cc2)C1(O)Cn1cncn1 (stereo not given)	inactive	
CCC(=O)C(CC(C)N(C)C)(c1ccccc1)c1ccccc1 (stereo not given)	inactive	
Nc1cccc2ccccc12	inactive	
COC[C@H](C)N(C(=O)CCl)c1c(C)csc1C	inactive	
ClCCBr	inactive	
Cn1sc(Cl)cc1=O	inactive	
COP(=S)(OC)Oc1cc(Cl)c(Cl)cc1Cl	inactive	
O=CC=O	inactive	
ClC1=C(Cl)[C@]2(Cl)[C@H]3[C@H]([C@H]4C=C[C@H]3C4)[C@@]1(Cl)C2(Cl)Cl	inactive	
O=C(Cc1ccccc1)c1ccccc1	inactive	
CCNc1nc(NC(C)(C)C)nc(SC)n1	inactive	
CC(C)(C)CC(C)(C)c1ccc(O)cc1	inactive	
CN(C)P(=O)(N(C)C)N(C)C	inactive	
Cl/C=C/Cl	inactive	
COC(=O)Cc1ccccc1	inactive	
CCC(C)c1cccc(C(C)CC)c1O (stereo not given)	inactive	
C[C@H]1CCCC(=O)CCC/C=C/c2cc(O)cc(O)c2C(=O)O1	inactive	
O=C(O)C(F)(F)C(F)(F)C(F)(F)C(F)(F)C(F)(F)C(F)(F)F	inactive	
CC(C)C1CCC(Cc2ccc(Cl)cc2)C1(O)Cn1cncn1 (stereo not given)	inactive	
